Tg IFNy HTS = inhibitors of Toxoplasma gondii growth with IFN-gamma; Toxoplasma gondii growth in IFN-gamma-treated host cells; active compounds read low; activity change, negative = inhibition, % (concentration not given with the values); hit rate 3.8% among 69,000; AID 1259416; in the data active = activity change below about -70%, passing the limit was not always enough;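 also: host cells are HeLa cells infected with Toxoplasma gondii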
Starred values were filed as active, the others as inactive; ! = not active in a repeat. Shown is part of a subset that was picked to be rich in hits.

SMILES	Tg IFNy HTS
Cc1cccc(CN2CCC3(CCCN(C(=O)c4cccnc4)C3)C2)n1 (centres undefined)	-7
O=C(Nc1ccccc1)Nc1ccc(Cl)cc1SCc1ccccc1	-77*
Cc1cc(C)cc(Sc2ccc3nnc(-c4ccccc4)n3n2)c1	-82*
CCc1nc(C)c(C(=O)N(Cc2nccn2C)C2CC2)s1	-34
Cc1nc(CCNC(=O)[C@H]2CCCN2S(=O)(=O)c2cccs2)cs1	-14
O=C(Nc1cccc(Cl)c1)N[C@H]1CC[C@H](CCn2cc(Cc3ccccc3)nn2)O[C@H]1CO	-40
O=C(NCc1ccncc1)C1CC12CCN(C(=O)c1ccc(F)cc1)C2 (centres undefined)	-3
CN1CCN(S(=O)(=O)c2ccc(C(=O)NC3CCCCC3)cc2)CC1	-6
FC(F)(F)c1sc(-c2nnc(-c3ccc(Cl)cc3Cl)o2)cc1-c1ccccc1	42
CN1C(=O)c2cc(NC(=O)c3cccc(F)c3)ccc2OC[C@H]2O[C@@H](CC(=O)NCC3CCCCC3)CC[C@H]21	-77*!
CC[C@@]1(O)C(=O)OCc2c1cc1n(c2=O)Cc2cc3c([N+](=O)[O-])cccc3nc2-1	-80*
Cc1ccc(NC(=O)C(=O)NCCc2csc(-c3ccc(F)cc3)n2)c(C)c1	4
O=C(O)COCCN1CCN([C@H](c2ccccc2)c2ccc(Cl)cc2)CC1	23
COCCC(=O)c1nc(-c2cn(Cc3ccccc3)cn2)n2ccccc12	-10
CCOCc1cc(-c2nccn2-c2cccnc2)ccc1OC	-3
Cc1nc(-c2ccc(F)cc2)sc1-c1ccc(SCc2cccc(F)c2)nn1	15
CC1CCN(S(=O)(=O)c2ccc3c(c2)CCC(=O)N3CC(=O)Nc2ccccn2)CC1	10
O=c1[nH]c(=O)n([C@H]2C[C@H](O)[C@@H](CO)O2)cc1Br	-45
COc1cc(C(=O)Nc2ccc(-c3nc(-c4ccccc4)co3)cc2)cc(OC)c1OC	-20
Nc1cc(-c2ccc(F)cc2)nc(N)n1	-8
COc1ccc2c(c1)O[C@H]1c3ccc(OC)cc3OC[C@@H]21	-21
Cc1ccc(-c2ccnc(NCCSc3nnnn3C)n2)c(C)n1	-6
COc1cccc(C(=O)Nc2ccc(-c3nc(Cn4nc(C)cc4C)c(C)o3)cc2)c1	-62
CCc1ncc(C(=O)N2CCc3c(nc(-c4ccccc4)[nH]c3=O)C2)cn1	4
CC(C)(C)C1CCc2nc(-c3cccnc3)nc(Nc3cccc(C(F)(F)F)c3)c2C1 (centres undefined)	-73*
SMILES	Tg IFNy HTS
COc1ccccc1C(=O)Nc1ccc(-c2nc(Cn3nc(C)c(C)c3C)c(C)o2)cc1	-69
COCCN(C)C(=O)c1ccc2nnc(C3CN(CC4CC4)CCN3C(C)C)n2c1 (centres undefined)	-28
CCc1c(C)nc2cc(-c3cc(C)on3)nn2c1N1CCN(Cc2ccccn2)CC1	-85*
COc1ccc(Oc2ccc(NC(=O)Nc3ccc(SC(F)(F)F)cc3)cn2)cc1	-88*
Cc1cc(CN2CC[C@@H]3OC[C@H](C(=O)N4CCCO4)C[C@H]3C2)oc1C	-2
CCCN1C(=O)CCc2cc(NC(=O)c3ccc(CC)cc3)ccc21	-59
CC(C)c1ccc(NC(=O)CN2C(=O)CCc3cc(S(=O)(=O)N4CCCCC4C)ccc32)cc1 (centres undefined)	-75*
O=C(NC1C=CS(=O)(=O)C1)c1csc(Cc2ccccc2)n1 (centres undefined)	-10
CN(C)[C@@H]1CCN(C2CCOCC2)[C@H]1Cc1cnn(C)c1	85
CO[C@@H]1C[C@H]2CN(C(=O)c3cnc(C)cn3)CCN2C1	2
COc1ccc(S(=O)(=O)Nc2ccc3c(c2)OC[C@@H](C)N(Cc2cc(F)ccc2F)C[C@@H](C)[C@H](OC)CN(C)C3=O)cc1	-90*
CCOCC1CN(Cc2ccc3c(c2)OCO3)Cc2ccnn2C1 (centres undefined)	9
CSc1cccc(CN(C)Cc2nc[nH]c2C)c1	-5
Cc1ccc(-n2ncc3c(-n4nc(C)cc4NC(=O)C4CCCC4)ncnc32)c(C)c1	-106*
CCN(CC)C(=O)Sc1nc2cc(Cl)ccc2s1	-51
Cc1nc(C)c(C(=O)N2CCc3cc(-c4csc(C5CC5)n4)ccc32)s1	-109*
CC(=O)N1C[C@@H]2C3(CCN(C(=O)NC(C)C)CC3)CC[C@]2(C(=O)N2CCCC2)C1	-4
Cc1nc(C(C)C)ncc1C(=O)N1CCn2nc(C(=O)NC3CC3)cc2C1	-15
CC(C)N1CCC2(CC1)CC(NCc1nccn1C)c1ccccc12 (centres undefined)	59
Cc1ccc(N2CCC3(CCC(=O)N3)CC2)nn1	31
Cc1cc(COc2ccccc2)oc1C(=O)N(C)Cc1snnc1C	157
CCn1c(C)ccc(C(=O)N[C@H]2C[C@H]3C(=O)N(C)CC(=O)N3C2)c1=O	-12
Cc1cc(=O)oc2c(CN(C)C)c(O)ccc12	-2
CC(C)N(C)Cc1cnc2n1CCN(CC1CCOC1)CC2 (centres undefined)	-3
O=C(Nc1cnn(Cc2ccccc2F)c1)c1ccc(N2CCCCC2)cc1	-95*
COc1c[nH]c(CN2CCOc3c(O)cc(-c4ccc(C)cc4)cc3C2)cc1=O	31
Cc1ccnc(NCCNC(=O)c2nn(C)c(=O)c3ccccc23)c1	-20
